The results in this text go back to ChEMBL document CHEMBL3988442, “University of Dundee, Small-Polar-MMV Screening Library” (2021).

In all, about 48,000 compounds went through this assay and about 13,000 (27%) showed an effect of 50% or more. The list shows a part of the results.

The subject of the test is Wolbachia pipientis. In words: Anti-Wolbachia Cell-Based Screen. The conditions noted are these: 5 µM. More on the design: scale not given: in the data most compounds retested in dose-response had high values. The class given is functional.
As for `Cn1cnc2c1CCN(Cc1cccc(C(N)=O)c1)C2`, the “Percent Effect” value worked out at -6.228%.
As for `CCc1cc(CN(C)C(=O)CN2CC3(CCNCC3)OC2=O)on1`, the figure is 3.162%; as for `CCCc1nc(CNc2cc(CS(C)(=O)=O)ccc2Cl)no1`, -7.067%; as for `Cc1nc(CN2CCC3(CCCO3)CCC2=O)no1` (stereo not given), 31.71%.
Under `O=C(O)CNc1cc(-c2nccnc2N2CCCC2)c2cc[nH]c2n1` stands 94.3%.
Under `CC(=O)N1CCN(Cc2ccc(F)cc2)CC2(CC(=O)N(C)C2)C1.O=C(O)C(F)(F)F` (stereo not given) stands 98.03%; under `Cc1ccc(C(=O)NCC2CCN(Cc3ccccc3C#N)C2)cn1` (stereo not given), -20.5%; under `O[C@H]1COCCN(Cc2cccc(C(F)(F)F)c2)C1`, 1.348%.
Consider `O[C@H]1CC[C@@H](Cc2cc(-c3ccccn3)on2)O[C@@H]1CNCC1CC1`, for which the “Percent Effect” value was determined as 8.949%.
Under `CCN(C(C)=O)C1CCN(c2nccc(CCC(F)(F)F)n2)C1` (stereo not given) stands -1.785%; under `Cc1cccc2[nH]c(C3CCCN3Cc3ccc(CO)o3)nc12` (stereo not given), -7.499%.
As for `CCN1CCC(NN2CCN(C)CC2)CC1`, the figure is 4.072%; as for `CCC(=O)N1CCC(Cc2cnc(Nc3cnccn3)cn2)CC1`, 88.17%.
Under `COCC(=O)NC1CCCN(c2ccc(C)cc2)C1=O` (stereo not given) stands 11.31%.
As for `COc1ccc(CCNC(C)c2ccc3[nH]c(=O)[nH]c3c2)cc1OC` (stereo not given), the “Percent Effect” value amounted to 106.6%.
Under `Cc1n[nH]c(NC(=O)c2ccc(COCC(F)(F)F)cc2)c1C` stands 90.05%.
As for `CN(C)CCOC1CC2(CCN(c3cnccn3)CC2)c2ccccc21.O=C(O)C(F)(F)F` (stereo not given), the figure is -0.2574%.
Under `O=C(Cn1cc(C(=O)O)ccc1=O)Nc1cc(F)ccc1F` stands -7.497%.
With `CCOCC1CN(C(=O)c2ccco2)Cc2cnn(C)c21` (stereo not given), the “Percent Effect” value is reported as 93.66%.
Regarding `Cc1cnn(C2CN(CC(=O)NCc3ccccn3)C2)c1`, the “Percent Effect” value is listed as 0.4192%.
Under `Cc1nn(C)c(C)c1NC(=O)CN1CCN(c2nccs2)C(C)C1` (stereo not given) stands 107.6%; under `Cc1nc(C)n(CC2CCCN(c3ncnc4sccc34)C2)n1` (stereo not given), 4.886%.
For the molecule `CCCS(=O)(=O)N1C[C@@H](c2nc(C)no2)C[C@H]2OCC[C@H]21`, the “Percent Effect” value is 120.5%.
As for `CCC(NC(=O)NCc1cc(Cl)ccc1OC)c1noc(C)n1` (stereo not given), the figure is -1.249%.
In the case of `O=S(=O)(Cc1ccccc1CN1CCOCC(O)C1)c1ccccc1` (stereo not given), the “Percent Effect” value is recorded as -4.778%.
As for `c1ccc(-c2nc3c(c(NCc4nnc5n4CCC5)n2)CCNC3)cc1`, the figure is 90.53%.
As for `CC1(C)[C@H](Cc2cc(CO)on2)C[C@@H]1NCc1ccc(CO)o1`, the figure is -1.541%; as for `CCS(=O)(=O)c1ccc(CNc2c(Cl)cccc2C#N)cc1`, -6.207%; as for `CC(C)C(=O)N1CC[C@@H]2CN(Cc3ccncc3)S(=O)(=O)[C@@H]2CC1`, -1.309%.
As for `O=C(C1CCOCC1)N1CCO[C@H]2[C@@H](OCc3ccncc3)CC[C@@H]21`, the figure is -9.852%.
For `Cc1ncsc1CCC(=O)N1CCCC[C@H](N(C)C)C1`, the “Percent Effect” value is 4.231%.
Under `CCN1CCn2c(C)cnc2C12CCN(C(=O)c1cscn1)CC2.O=C(O)C(F)(F)F.O=C(O)C(F)(F)F` stands 113.9%.
Consider `Cc1cc(C)cc(C(=O)N2CCCC3(CCCC(=O)N3C)C2)c1` (stereo not given), for which the “Percent Effect” value turned out to be 101%.
`COc1ccc(C2CCCN2c2cnccn2)c(OC)c1` (stereo not given): the “Percent Effect” value was 8.264%.
Consider `Clc1cc(NCc2nccs2)nc2[nH]ccc12`, for which the “Percent Effect” value worked out at 109.6%.
Under `COc1ccccc1CNC(C)c1ccc2[nH]c(=O)[nH]c2c1` (stereo not given) stands 98.3%.
Turning to `O=S(=O)(c1cccnc1)N1C[C@@H]2COC[C@]2(COCC2CC2)C1`, the “Percent Effect” value is 5.387%.
Under `CCOCC1c2c(cnn2CC2CC2)CCN1C(=O)c1ccncn1.O=C(O)C(F)(F)F` (stereo not given) stands -2.874%; under `CC1(C)CN(C(=O)CC2CCS(=O)(=O)CC2)C[C@]1(C)O`, 8.618%.
Under `Cc1cc(C(=O)NCc2ccccc2CN(C)Cc2ccco2)on1` stands 21.5%.
In the case of `COc1ccc(C(=O)N2CCCC(n3cncn3)C2)nn1` (stereo not given), the “Percent Effect” value came out at 89.87%.
As for `COCCN1CCN(Cc2coc(-c3ccccc3Cl)n2)CC1`, the “Percent Effect” value was -11.13%.
Consider `CCNS(=O)(=O)c1ccc(C)c(C(=O)N(CCC#N)Cc2ccco2)c1`, for which the “Percent Effect” value was determined as -4.86%.
Under `C=C(C)CN1CCC(c2n[nH]c(C3CC3)n2)CC1` stands -34.27%; under `CCn1cnnc1CNC(=O)CCC(=O)c1ccc2c(c1)OCCO2`, 5.212%; under `CC(O)CN1CCN(Cc2coc(-c3ccccc3Cl)n2)CC1` (stereo not given), 6.495%.
Take `O=C1CC(CNc2cncc(Cl)n2)c2ccccc2N1` (stereo not given): the “Percent Effect” value was -4.513%.
Under `c1ccc(C(CC2CN(Cc3ncc[nH]3)CCO2)c2ccccc2)cc1` (stereo not given) stands 116.4%.
Under `COc1ccccc1CN(C)c1nc2c(cnn2C)c(=O)[nH]1` stands -4.184%; under `CN1CCCCC12CCN(c1nncs1)CC2.O=C(O)C(F)(F)F`, -22.78%; under `Cc1noc(C)c1CN(C)CC1CC(C2CCCCC2)=NO1` (stereo not given), 7.193%.
As for `Cc1ccc(OC2(C(=O)O)CCN(C(=O)c3ccccc3F)CC2)cn1`, the figure is -3.687%; as for `CC(C)n1cc(CN2CCCN(C(=O)COC3CCCC3)CC2)cn1`, 98.23%.
Regarding `COc1ccc(N(C(=O)c2ccc(C)nc2)C(C)C)cc1F`, the “Percent Effect” value turned out to be -11.04%.
As for `COc1cccc(S(=O)(=O)CCNC(C)Cn2cccn2)c1` (stereo not given), the figure is -1.101%.
As for `CC(=O)N1Cc2nccn2CC(CNC(=O)c2cccnc2)C1.O=C(O)C(F)(F)F` (stereo not given), the figure is -4.633%; as for `COCCN1CCCCC12CC(=O)N(c1cccc(C#N)c1)C2.O=C(O)C(F)(F)F` (stereo not given), 96.19%.
Under `Cn1nc(C2CCCN(C(=O)Cc3ccsc3)C2)c2nccnc21` (stereo not given) stands -16.9%; under `O=C(c1ccsc1)N1C[C@@H](CN2CCCC2)[C@@H](CO)C1`, 20.63%; under `O=C(C1CCCC1)N1CCn2c(nnc2C2CCCNC2)C1` (stereo not given), 107.7%.
As to `COc1ccc(-c2nc(CN3CCc4c(ncn4C)C3)cs2)cc1`, the “Percent Effect” value is recorded as 30.48%.
As for `O=C(NCc1cc(N2CCOCC2)ncn1)c1cccc(CO)n1`, the figure is -9.818%.
As for `CCCNC(=O)Cn1cc(-c2ccccc2)cn1`, the figure is 1.367%.
Turning to `COc1cc(CNC(=O)Nc2nncs2)ccc1O`, the “Percent Effect” value is -8.608%.
As for `COC(=O)N1CCCC(C(=O)NCc2cc3cccc(OC)c3o2)C1` (stereo not given), the figure is -3.243%.
As for `Cc1cc(N2CCC(O)(CN(C)C(=O)CCN)CC2)c2cnccc2n1`, the figure is 69.28%; as for `COc1ccc2c(c1)CC(NCCCn1nc(C)nc1C)CC2` (stereo not given), 101%.
As for `COCC1CN(Cc2ccc(F)cc2)Cc2nnn(CC3CC3)c21.O=C(O)C(F)(F)F` (stereo not given), the figure is -1.939%.
With `NC(=O)C1CCN(CCc2ccc(NCc3ccsc3)cc2)CC1`, the “Percent Effect” value stood at -14.27%.
Under `CN(C)c1ncc(-c2cc(C(=O)NCCO)n(CC3CC3)c2)cn1.O=C(O)C(F)(F)F` stands 116.5%.
Under `O=C(Cc1csc(-c2nnc[nH]2)n1)N1CCCC1Cn1cccn1` (stereo not given) stands 1.097%.
`Cc1csc(N2CCN(CC(=O)Nc3nncs3)CC2C)n1` (stereo not given): the “Percent Effect” value came to 1.073%.
Under `O=C(Nc1ccccc1)C1CN(Cc2ccco2)CC12CCOCC2.O=C(O)C(F)(F)F` (stereo not given) stands -4.746%; under `Cc1n[nH]c(C)c1CN1CCC(c2cc(C(C)C)n[nH]2)CC1`, 7.572%; under `Cc1cccc(C(C(=O)N(C)Cc2ccco2)N(C)C)c1` (stereo not given), 9.844%.
In the case of `CC(C)Cn1cncc1CNC1CCSC1` (stereo not given), the “Percent Effect” value turned out to be 0.928%.
With `COCc1nc2ncc3c(=O)n(-c4cccc(OC)c4)ccc3n2n1`, the “Percent Effect” value was found to be 97.73%.
Turning to `OC1CCCN(Cc2c(-c3ccco3)[nH]c3ncccc23)C1` (stereo not given), the “Percent Effect” value stood at -4.635%.
Take `O=C(NCN1CCc2ccccc2C1)c1cnccn1`: the “Percent Effect” value was -0.1611%.
As for `CCn1ccc(C(=O)N(C)Cc2cnn(-c3cccc(OC)c3)c2)n1`, the figure is -12.09%.
As for `Cc1nc(-c2cccc(N3CCC(N4CCCC4)CC3)c2)cs1`, the figure is -1.882%; as for `Cc1ccc(N2CCCC(NC(=O)Cc3csc(C)n3)C2=O)cc1` (stereo not given), -8.265%.
Under `CC(C)c1cc(CN(C)C(=O)CN2CCC(C(N)=O)CC2)no1` stands 136.4%; under `O=C(O)c1cccc(N2CCC(Oc3cccc(F)c3)CC2)n1`, 3.827%.
Consider `Fc1ccc(OCCCNC2=NCCN2)cc1.I`, for which the “Percent Effect” value came out at 63.04%.
As for `Cn1cnnc1C1CCCN(C(=O)c2n[nH]c3ccccc23)C1` (stereo not given), the figure is 7.957%; as for `CC(C)N1CCc2[nH]nc(C(=O)N3CCOCC3)c2C1.O=C(O)C(F)(F)F.O=C(O)C(F)(F)F`, -15.4%.
Under `O=C(NCc1cc(F)ccc1F)Nc1ccn(CC(F)F)n1` stands -16.02%; under `CC(CCSc1ccccc1)N1CCCN(C(N)=O)CC1` (stereo not given), 1.732%; under `Cc1cc(CNCC2(O)CCOCC2)ccc1Br`, -3.743%.
Under `O=C(O)C(F)(F)F.O=C1[C@@H]2CN(C3CCOCC3)C[C@H]2CCN1CC1CC1` stands -15.82%.
For the molecule `CCc1nc(C2CCCN2CCc2cccs2)no1` (stereo not given), the “Percent Effect” value is -1.558%.
As for `COc1ccc(-c2n[nH]c(C)c2CC(=O)N2CCOCC2)cc1`, the “Percent Effect” value is given as 82.2%.
Under `CC(C)n1nc(CN2CCCC2=O)c2c1CN(C(=O)c1ccno1)C2` stands 92.04%; under `CC(C(=O)NC(C)(C)C)S(=O)(=O)Cc1noc(C(C)(C)C)n1` (stereo not given), 3.309%.
